# ChEMBL document CHEMBL3988442, “University of Dundee, Small-Polar-MMV Screening Library” (2021)
# Hit rate of the full screen: of about 69,000 compounds, about 1,000 (1.4%) showed an effect of 50% or more. The entries come from a sample that favours strong results as a whole.
# Test system: Leishmania donovani
# Assay: Leishmania intramacrophage assay
# Format: functional, organism-based
# Set-up: scale not given: in the data most compounds retested in dose-response had high values
compound,measurement,setting,value
Cc1nccn1CCCN1CCCC(c2nccn2C)C1 (configuration not stated),Percent Effect,"30.3 µM, […]",28.64%
Cc1cnn(CCNCc2c(C)nn(-c3ccccc3)c2C)c1,Percent Effect,"30.3 µM, […]",-2.378%
CC(C)c1nc(C(=O)N2C[C@H](C(C)C)[C@@H](N)C2)cs1,Percent Effect,"30.3 µM, […]",39.61%
COCCn1nc(C(=O)N2CCN(C)CC2C)ccc1=O (configuration not stated),Percent Effect,"30.3 µM, […]",4.243%
Cc1nnsc1C(=O)NCC1CCN(c2ccccn2)CC1,Percent Effect,"30.3 µM, […]",51.71%
CCCc1nnsc1C(=O)NCC1CCN(c2ccccn2)CC1,Percent Effect,"30 µM, 30.03 µM",33.4%
CCCc1nnsc1C(=O)NCC1CCN(c2ncccn2)CC1,Percent Effect,"30.3 µM, […]",10.89%
COCC(C)NC(=O)c1cc(C)n(-c2cccc(OC)c2)c1C (configuration not stated),Percent Effect,30 µM,9.783%
CCNc1cc2c(nn1)CCN(C(=O)c1ccsc1)C2,Percent Effect,30 µM,18.6%
COc1ncccc1CNC(=O)C1=NN(c2ccccc2)C(=O)CN1,Percent Effect,"30.3 µM, […]",-11.09%
COCc1ccc(CNC(=O)C2=NN(c3ccccc3)C(=O)CN2)cc1,Percent Effect,"30 µM, 30.03 µM",41.01%
N#Cc1ccc(CNC(=O)C2=NN(c3ccccc3)C(=O)CN2)cc1,Percent Effect,"30.3 µM, […]",17.15%
COc1ccc(CNC(=O)C2=NN(c3ccc(C)cc3)C(=O)CN2)cc1,Percent Effect,"30.3 µM, […]",51.58%
COc1ccc(C)cc1CNC(=O)C1=NN(c2ccccc2)C(=O)CN1,Percent Effect,"30.3 µM, […]",34.24%
COc1ccccc1CNC(=O)C1=NN(c2ccc(C)cc2)C(=O)CN1,Percent Effect,"30 µM, 30.03 µM",61.91%
C/N=C1/c2cc3cc(OC)ccc3n2CCN1C,Percent Effect,"30.3 µM, […]",-16.2%
O=C(O)C(F)(F)F.O=C([C@H]1COC[C@H]2CN(c3ncc(F)cn3)C[C@H]21)N1CCOCC1,Percent Effect,"30.3 µM, […]",11.96%
COc1ccccc1CNCc1nn(-c2ccccc2)c2c1CCC2,Percent Effect,"30.3 µM, […]",72.37%
O=C(c1cocn1)N1CCC2(CC1)CC(OCC1CC1)CO2 (configuration not stated),Percent Effect,"30.3 µM, […]",52.58%
CCCOC(C)C(=O)NCc1cc2n(n1)CCCN(C1CCCCC1)C2 (configuration not stated),Percent Effect,"30.3 µM, […]",20.03%
CC(C)Cc1cc(CC2(NCc3ccccc3Cl)COC2)no1,Percent Effect,"30.3 µM, […]",8.785%
Cc1cc(C(=O)N2C[C@@H]3[C@@H](CN(C)CCc4ccccn4)[C@@H]3C2)c(C)o1,Percent Effect,"30.3 µM, […]",-26.53%
CCc1nnc(CNC2CCN(c3ncnc4c(C)csc34)CC2)s1,Percent Effect,"30.3 µM, […]",52.55%
O=C(O)C(F)(F)F.O=C(c1cscn1)N1CCCC2(CCN2Cc2cccc(F)c2)C1 (configuration not stated),Percent Effect,"30.3 µM, […]",40.36%
CCC(CNc1ncnc2oc(C)nc12)Cc1ccccc1 (configuration not stated),Percent Effect,"30.3 µM, […]",45.54%
COc1ccccc1NCC(=O)NCc1scnc1C,Percent Effect,"30.3 µM, […]",29.29%
CCCc1noc(C2CC(=O)N(CCN(C)C)C2)n1 (configuration not stated),Percent Effect,"30.3 µM, […]",24.39%
Cc1nc(CN(C)C)cc(N2CCCC(COc3ccc(F)cc3)C2)n1 (configuration not stated),Percent Effect,"30.3 µM, […]",-8.427%
O=C(Nc1nncs1)c1ccc(O)nc1,Percent Effect,"30.3 µM, […]",16.66%
CCCC(C(=O)NC1CCN(S(C)(=O)=O)CC1)n1cccc1 (configuration not stated),Percent Effect,"30.3 µM, […]",18.03%
CC(c1ccco1)N(C(=O)Cn1nc2n(c1=O)CCCCC2)C1CC1 (configuration not stated),Percent Effect,"30.3 µM, […]",-5.38%
COc1c(C2CCCN2C(=O)c2c[nH]c3ncccc23)c(C)nn1C (configuration not stated),Percent Effect,"30 µM, 30.03 µM",-19.02%
CN1CCN([C@@H]2CN(C(=O)CCOc3ccccc3)C[C@H]2O)CC1,Percent Effect,"30.3 µM, […]",23.88%
Cc1cnc(C)c(N2CCCC(CO)(Cc3ccccc3C)C2)n1 (configuration not stated),Percent Effect,"30.3 µM, […]",58.45%
CSCC1CCN(C(=O)c2ccccc2NCc2cccnc2)C1 (configuration not stated),Percent Effect,"30.3 µM, […]",-38.07%
O=C(Cn1ccc2cc(Br)ccc21)NC[C@@H]1CCCN2CCCC[C@H]12,Percent Effect,"30.3 µM, […]",50.79%
O=c1cc(N2CCc3ccccc3C2)cnn1CCC1CCOC1 (configuration not stated),Percent Effect,"30.3 µM, […]",44.37%
COc1ncc(-c2cc(-c3ccn(C)c3)nc(N)c2C#N)cn1,Percent Effect,"30.3 µM, […]",4.864%
Cc1nn(CCC#N)c(C)c1[C@@H]1C=C[C@@H](NCc2cccc(Cl)c2)C1,Percent Effect,"30.3 µM, […]",-10.48%
Cc1csc(N2CCN(Cc3cscn3)CC2C)n1 (configuration not stated),Percent Effect,"30.3 µM, […]",-18.36%
C[C@@H]1CN(Cc2cccc(F)c2)C[C@]12CCN(Cc1cccnc1)C2=O.O=C(O)C(F)(F)F.O=C(O)C(F)(F)F,Percent Effect,"30.3 µM, […]",-0.6911%
CCc1ccc(-c2cc(C(F)(F)F)nc(N3CCC(N)CC3)n2)cc1,Percent Effect,"30.3 µM, […]",44.83%
COc1ccnc(N2CCN(C(=O)c3csc(C4CC4)n3)CC2)n1,Percent Effect,"30 µM, 30.03 µM",15.31%
NCc1ccccc1Sc1ccc(O)cc1.O=C(O)/C=C\C(=O)O,Percent Effect,"30.3 µM, […]",18.14%
Cc1nn(CCC#N)c(C)c1[C@@H]1C=C[C@@H](NCc2ccc(F)cc2)C1,Percent Effect,"30.3 µM, […]",101.5%
Cc1cccc2c1N(C)C(=O)C21CC(=O)Nc2c1cnn2C(C)(C)C (configuration not stated),Percent Effect,"30.3 µM, […]",-18.37%
CCOc1ccc(S(=O)(=O)NCc2cccnc2N(C)C)cc1,Percent Effect,"30 µM, 30.03 µM",61.25%
CCOC(=O)c1ccc(S(=O)(=O)NCc2cccnc2N(C)C)cc1,Percent Effect,30 µM,21.62%
CN(C)c1ncccc1CNS(=O)(=O)c1ccc(F)c(F)c1,Percent Effect,30 µM,32.33%
COc1ccc(S(=O)(=O)NCc2cccnc2N(C)C)cc1F,Percent Effect,"30 µM, 30.03 µM",58.31%
COc1ccc(S(=O)(=O)NCc2cccnc2N(C)C)cc1,Percent Effect,30 µM,27.65%
CN(C)c1ncccc1CNS(=O)(=O)c1cc(F)cc(F)c1,Percent Effect,30 µM,13.05%
